# Measurements: the supplement of paper PMC7724964
# ± gives the standard deviation of the averaged measurements.
# T1: TSG101 1-145 UEV (domain begin residue: 1, domain end residue: 145), Q99816
# T1 chain: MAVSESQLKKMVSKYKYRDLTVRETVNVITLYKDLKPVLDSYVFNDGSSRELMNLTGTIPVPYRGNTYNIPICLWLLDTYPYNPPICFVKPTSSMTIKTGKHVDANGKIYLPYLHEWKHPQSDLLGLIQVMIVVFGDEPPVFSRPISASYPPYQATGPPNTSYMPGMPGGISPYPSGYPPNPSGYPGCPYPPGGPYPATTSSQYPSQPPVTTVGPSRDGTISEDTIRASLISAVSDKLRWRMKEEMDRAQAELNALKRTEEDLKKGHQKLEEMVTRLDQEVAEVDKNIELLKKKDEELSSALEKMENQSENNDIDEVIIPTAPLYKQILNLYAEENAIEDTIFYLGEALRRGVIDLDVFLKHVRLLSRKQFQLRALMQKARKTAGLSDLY
# T2: UEVLD 1-145 UEV (domain begin residue: 1, domain end residue: 145), Q8IX04
# T2 chain: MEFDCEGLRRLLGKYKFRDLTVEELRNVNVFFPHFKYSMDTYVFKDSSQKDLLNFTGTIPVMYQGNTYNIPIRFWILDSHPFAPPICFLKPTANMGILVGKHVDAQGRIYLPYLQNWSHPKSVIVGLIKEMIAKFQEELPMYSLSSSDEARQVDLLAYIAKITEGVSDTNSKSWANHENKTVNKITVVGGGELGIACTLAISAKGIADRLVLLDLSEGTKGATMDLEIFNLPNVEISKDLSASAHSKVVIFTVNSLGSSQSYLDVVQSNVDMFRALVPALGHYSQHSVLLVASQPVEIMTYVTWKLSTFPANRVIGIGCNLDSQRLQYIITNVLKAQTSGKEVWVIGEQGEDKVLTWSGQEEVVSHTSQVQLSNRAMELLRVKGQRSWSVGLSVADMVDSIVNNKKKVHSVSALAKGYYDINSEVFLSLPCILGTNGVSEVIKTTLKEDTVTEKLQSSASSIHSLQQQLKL
# T3: UQCRB 8-111 UCR_14kD (domain begin residue: 8, domain end residue: 111), P14927
# T3 chain: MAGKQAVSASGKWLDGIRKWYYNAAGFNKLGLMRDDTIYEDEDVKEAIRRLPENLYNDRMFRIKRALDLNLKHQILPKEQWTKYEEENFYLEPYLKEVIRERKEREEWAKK
# Tests used:
# Test in all cases: phage ELISA signal ratio (GST-PRM binding over GST background); higher = stronger binding of peptide-phage to the PRM
# [1] = biological target: T1, TSG101 1-145 UEV (domain begin residue: …
# Method in brief: (§1)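 Five rounds of selection were carried out against human peptide recognition domains fused to the C-terminus of glutathione S-transferase (GST) and expressed in 96-well plates. The M13 phage library presented randomized hexadecapeptides, cysteine-free and glycine-flanked, on the gene-8 major coat protein. For each value, the phage ELISA signal on the GST-domain fusion was divided by the signal on GST alone.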
# [2] = biological target: UBR5 2391-2453 PABP (domain begin residue: 2391, domain end residue: 2453), O95071
# UBR5 2391-2453 PABP (domain begin residue: 2391, domain end residue: 2453), O95071, sequence (O95071 whole entry): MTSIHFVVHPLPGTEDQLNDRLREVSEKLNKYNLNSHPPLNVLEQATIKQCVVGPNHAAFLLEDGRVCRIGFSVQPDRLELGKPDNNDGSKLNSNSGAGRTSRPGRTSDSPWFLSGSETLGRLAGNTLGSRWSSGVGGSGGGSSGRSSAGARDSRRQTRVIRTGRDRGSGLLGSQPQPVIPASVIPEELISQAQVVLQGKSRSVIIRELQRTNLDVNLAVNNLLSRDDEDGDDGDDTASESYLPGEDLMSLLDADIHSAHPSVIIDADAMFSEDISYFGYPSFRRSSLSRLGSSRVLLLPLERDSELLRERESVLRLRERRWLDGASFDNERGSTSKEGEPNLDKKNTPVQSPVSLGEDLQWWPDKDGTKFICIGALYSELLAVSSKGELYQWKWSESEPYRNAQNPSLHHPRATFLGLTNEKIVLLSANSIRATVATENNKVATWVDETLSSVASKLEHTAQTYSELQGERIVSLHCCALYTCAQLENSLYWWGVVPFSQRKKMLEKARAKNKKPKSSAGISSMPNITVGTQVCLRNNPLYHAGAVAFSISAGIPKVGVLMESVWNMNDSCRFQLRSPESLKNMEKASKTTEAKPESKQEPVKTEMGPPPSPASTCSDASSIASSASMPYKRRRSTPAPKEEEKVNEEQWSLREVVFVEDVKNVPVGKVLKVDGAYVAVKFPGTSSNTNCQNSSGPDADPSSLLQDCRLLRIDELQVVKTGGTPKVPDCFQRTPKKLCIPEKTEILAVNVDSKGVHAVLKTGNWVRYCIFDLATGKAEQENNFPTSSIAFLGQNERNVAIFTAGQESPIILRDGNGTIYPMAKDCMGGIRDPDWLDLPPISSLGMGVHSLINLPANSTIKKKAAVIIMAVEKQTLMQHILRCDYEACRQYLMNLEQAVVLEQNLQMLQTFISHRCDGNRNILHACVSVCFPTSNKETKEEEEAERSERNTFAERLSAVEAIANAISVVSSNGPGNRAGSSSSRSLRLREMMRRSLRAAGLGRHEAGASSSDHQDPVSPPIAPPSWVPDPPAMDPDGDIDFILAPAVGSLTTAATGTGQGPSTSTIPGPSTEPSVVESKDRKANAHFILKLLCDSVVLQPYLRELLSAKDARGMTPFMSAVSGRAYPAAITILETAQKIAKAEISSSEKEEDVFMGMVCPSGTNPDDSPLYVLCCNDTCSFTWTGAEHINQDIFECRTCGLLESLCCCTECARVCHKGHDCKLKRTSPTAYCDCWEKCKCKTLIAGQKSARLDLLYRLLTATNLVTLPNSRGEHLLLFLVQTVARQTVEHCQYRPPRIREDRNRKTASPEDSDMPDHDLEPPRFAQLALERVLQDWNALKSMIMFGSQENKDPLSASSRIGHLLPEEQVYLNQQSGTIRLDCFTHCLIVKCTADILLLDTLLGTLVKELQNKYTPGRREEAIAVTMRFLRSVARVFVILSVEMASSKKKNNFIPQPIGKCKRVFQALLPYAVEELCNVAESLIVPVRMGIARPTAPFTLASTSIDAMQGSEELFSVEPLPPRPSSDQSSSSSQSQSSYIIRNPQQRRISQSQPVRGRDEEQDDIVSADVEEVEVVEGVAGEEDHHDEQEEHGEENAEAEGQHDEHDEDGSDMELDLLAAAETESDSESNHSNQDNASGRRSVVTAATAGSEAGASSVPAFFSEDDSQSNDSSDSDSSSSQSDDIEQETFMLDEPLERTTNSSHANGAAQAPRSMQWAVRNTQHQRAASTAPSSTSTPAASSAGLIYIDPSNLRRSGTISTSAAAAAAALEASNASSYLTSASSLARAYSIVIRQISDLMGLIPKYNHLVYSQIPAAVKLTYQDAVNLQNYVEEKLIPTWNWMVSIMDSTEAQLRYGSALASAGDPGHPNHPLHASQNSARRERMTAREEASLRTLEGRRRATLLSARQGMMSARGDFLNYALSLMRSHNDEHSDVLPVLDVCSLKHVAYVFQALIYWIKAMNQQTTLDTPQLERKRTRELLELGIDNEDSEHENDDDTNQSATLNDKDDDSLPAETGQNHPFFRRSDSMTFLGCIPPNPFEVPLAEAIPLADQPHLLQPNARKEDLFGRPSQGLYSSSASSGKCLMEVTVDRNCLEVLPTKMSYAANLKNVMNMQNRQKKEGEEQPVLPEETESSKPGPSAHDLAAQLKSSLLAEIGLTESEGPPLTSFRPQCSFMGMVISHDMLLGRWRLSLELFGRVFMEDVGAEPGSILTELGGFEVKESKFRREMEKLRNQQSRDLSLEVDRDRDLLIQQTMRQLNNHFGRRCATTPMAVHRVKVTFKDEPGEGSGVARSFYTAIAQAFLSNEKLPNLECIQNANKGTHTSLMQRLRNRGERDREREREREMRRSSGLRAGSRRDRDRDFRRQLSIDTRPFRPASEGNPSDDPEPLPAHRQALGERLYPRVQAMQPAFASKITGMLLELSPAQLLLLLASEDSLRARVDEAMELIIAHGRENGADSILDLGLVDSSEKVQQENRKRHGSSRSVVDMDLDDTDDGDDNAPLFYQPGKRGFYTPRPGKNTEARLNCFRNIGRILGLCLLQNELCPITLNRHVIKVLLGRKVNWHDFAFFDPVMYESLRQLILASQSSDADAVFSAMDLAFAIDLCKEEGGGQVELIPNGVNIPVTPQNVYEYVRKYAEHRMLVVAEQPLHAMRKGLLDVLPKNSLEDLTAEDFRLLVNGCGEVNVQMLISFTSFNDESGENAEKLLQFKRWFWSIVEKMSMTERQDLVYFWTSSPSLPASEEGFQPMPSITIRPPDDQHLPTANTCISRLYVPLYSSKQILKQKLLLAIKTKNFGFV
# Method in brief: as §1
# [3] = biological target: T2, UEVLD 1-145 UEV (domain begin residue: …
# Method in brief: as §1
# [4] = biological target: UBE2V2 1-145 UQ_con (domain begin residue: 1, domain end residue: 145), Q15819
# UBE2V2 1-145 UQ_con (domain begin residue: 1, domain end residue: 145), Q15819, sequence (Q15819 whole entry): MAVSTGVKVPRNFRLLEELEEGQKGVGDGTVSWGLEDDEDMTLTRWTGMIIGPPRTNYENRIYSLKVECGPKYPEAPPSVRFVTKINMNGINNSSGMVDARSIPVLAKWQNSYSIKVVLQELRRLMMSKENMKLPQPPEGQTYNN
# Method in brief: as §1
# [5] = biological target: T3, UQCRB 8-111 UCR_14kD (domain begin …
# Method in brief: as §1
# [6] = biological target: U2AF2 372-475 RRM_1 (domain begin residue: 372, domain end residue: 475), P26368
# U2AF2 372-475 RRM_1 (domain begin residue: 372, domain end residue: 475), P26368, sequence (P26368 whole entry): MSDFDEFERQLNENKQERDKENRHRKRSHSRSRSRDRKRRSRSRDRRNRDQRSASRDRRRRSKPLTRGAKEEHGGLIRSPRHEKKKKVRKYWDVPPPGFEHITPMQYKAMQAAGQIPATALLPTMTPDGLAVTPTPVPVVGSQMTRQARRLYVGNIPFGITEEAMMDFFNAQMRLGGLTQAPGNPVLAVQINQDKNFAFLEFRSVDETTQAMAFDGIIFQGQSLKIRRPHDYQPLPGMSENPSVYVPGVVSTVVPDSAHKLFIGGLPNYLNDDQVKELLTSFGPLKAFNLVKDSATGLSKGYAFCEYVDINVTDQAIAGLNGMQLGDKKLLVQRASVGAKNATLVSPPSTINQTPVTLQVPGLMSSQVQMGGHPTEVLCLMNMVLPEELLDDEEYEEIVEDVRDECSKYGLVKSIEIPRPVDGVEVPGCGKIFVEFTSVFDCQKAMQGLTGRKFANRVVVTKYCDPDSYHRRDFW
# Method in brief: as §1
# [7] = biological target: UBA52 1-76 Ubiquitin (domain begin residue: 1, domain end residue: 76), P62987
# Method in brief: as §1
# [8] = biological target: VASP 1-114 WH1 (domain begin residue: 1, domain end residue: 114), P50552
# VASP 1-114 WH1 (domain begin residue: 1, domain end residue: 114), P50552, sequence (P50552 whole entry): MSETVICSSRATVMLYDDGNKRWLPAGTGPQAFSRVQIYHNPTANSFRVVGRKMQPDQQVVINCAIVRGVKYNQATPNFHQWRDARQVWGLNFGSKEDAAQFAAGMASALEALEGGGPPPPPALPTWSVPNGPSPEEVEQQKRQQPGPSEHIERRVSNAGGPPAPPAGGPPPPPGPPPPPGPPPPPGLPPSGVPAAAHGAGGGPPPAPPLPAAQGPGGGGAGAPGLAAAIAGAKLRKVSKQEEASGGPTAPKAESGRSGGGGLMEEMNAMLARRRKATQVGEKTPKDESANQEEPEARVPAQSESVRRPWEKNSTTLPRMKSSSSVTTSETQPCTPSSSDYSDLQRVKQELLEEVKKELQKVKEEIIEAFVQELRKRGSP
# Method in brief: as §1
binder,measurement,setting,value
MQEAPYNPAWMEVPEL,phage ELISA signal ratio,[1],27.7
SKELSVNAIPFDPHWY,phage ELISA signal ratio,[2],4.24
EFEWIDHFLGNMESGL,phage ELISA signal ratio,[3],8.99
KLDVFAVPFLSSQHEY,phage ELISA signal ratio,[2],22.6
SLEWWNDISHPYWWHQ,phage ELISA signal ratio,[4],6.28
NFNYPEQMYSYNPHWI,phage ELISA signal ratio,[1],20.4 ± 0.54
LSVAAPMFVPNNAVVS,phage ELISA signal ratio,[2],5.76
LDWRMAPEWQWITHHL,phage ELISA signal ratio,[3],3.3
APFTLWESSMEALGEL,phage ELISA signal ratio,[3],23.3
VSDLWWNPTWSSQETI,phage ELISA signal ratio,[1],9.75
VLDINAQPFHQSGFNH,phage ELISA signal ratio,[2],25.7
TGVEMMSYKAKPFYPE,phage ELISA signal ratio,[2],7.69
FDWRETLWESSQWMIA,phage ELISA signal ratio,[3],22.7
MSQDWPWPDLSWFDEP,phage ELISA signal ratio,[3],7.15
QVGWWMELDHPFWWHQ,phage ELISA signal ratio,[4],8.59
SQLSIMSLEAAPFTWE,phage ELISA signal ratio,[2],10.5
VLPDWMAQHAWEWTGH,phage ELISA signal ratio,[5],23.9
FDKWEQRRSVPMGQVQ,phage ELISA signal ratio,[6],3.6
NNQVMNVNATPYYWPT,phage ELISA signal ratio,[2],19.4
EFLNVMAPSWVDITEW,phage ELISA signal ratio,[2],16.9
EQDQDLEYRMHMEKWW,phage ELISA signal ratio,[3],19.8
EALNIFSPMWEPQYVV,phage ELISA signal ratio,[2],19.5
ALSMSAEPFHPMVNYV,phage ELISA signal ratio,[2],30.1
FSRWEQRQMQSVGGAG,phage ELISA signal ratio,[6],6.45
EMWVFTPAEWFQIYLN,phage ELISA signal ratio,[7],16.2
DDIWPVSAVHAQPFMV,phage ELISA signal ratio,[2],21.2
HQWQGDWDHEHIMMYW,phage ELISA signal ratio,[3],24.1
PAWPPWPAEAVWEATK,phage ELISA signal ratio,[8],12.3
